# Reference: patent US20210230599, “STEM-LOOP COMPOSITIONS AND METHODS FOR INHIBITING INTERLEUKIN-8” (VITRISA THERAPEUTICS, INC., published 2021)
# Target: Interleukin-8 (IL8, CXCL8), C-terminal His-tagged (Homo sapiens, UniProt P10145 SEQ:1-72)
# Assay: competition; competition TR-FRET; G18C
# Settings: tags: C-terminal 6xHis (Sino Biological); ssRNA; 2'-F G, 2'-OMe A/C/U, 5' C6NH2, 3' idT
# Method: To better understand the sequence requirements and to confirm the stem structures of members of the Aptamer 3 family as determined from sequence covariation analysis from both the primary and secondary (degenerate) selections, a series of variants which included mutations and deletions to the predicted stems were synthesized and screened (Table 24). Activity of each of these variants were tested using a time resolved competition TR-FRET assay in which the labeled parent Aptamer 3 was competed with increasing concentrations of unlabeled variants for binding to IL8 (FIG. 14). Briefly, 2-fold dilutions of thermally equilibrated aptamers were made in TR-FRET Buffer (50 mM MOPS, pH 7.4, 125 mM NaCl, 5 mM KCl, 50 μM CHAPS, 0.1 mg/mL BSA, 1 mM CaCl₂, and 1 mM MgCl₂). 5 μL of aptamer or control solution was added to 5 μl mix of 10 nM C-terminal His-tagged-IL8, 60 nM ALEXA FLUOR® 647-labeled Aptamer, and 5 nM anti-His-Eu (Perkin Elmer) in a black wall low volume 384 well plate (Greiner). For control, 5 μl of 1000-fold excess of unlabeled parent aptamer or 5 μl TR-FRET buffer alone was added to the mix of ALEXA FLUOR® 647-labeled aptamer, His-IL8, and anti-His-Eu. The plate was covered with a plate seal and subsequently incubated in the dark for 1 hour at room temperature. The plate was read on a Biotek CYTATION™ 5 plate reader. […]
row,Sequence,binding signal [fold worse than Aptamer 3]
1,UGAUGACGGUAGAUUACCGGUAGAGUGACCGCAUCU,> 10
